Laboratory results taken from PubChem BioAssay AID1022 (Emory University Molecular Libraries Screening Center, 2008).
Screen size: about 220,000 compounds; about 3,300 (1.5%) were called active. The sample holds actives, similar compounds and a random draw of the others, so the mix is not that of the screen. Values without a mark were called inactive.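 The calls were made as follows: active = compounds that cut the protein-peptide binding signal by more than 50% relative to plate controls in a single-dose test; inactive = the rest.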

Target: Induced myeloid leukemia cell differentiation protein Mcl-1 (Homo sapiens) (UniProt Q07820)
Sequence (Q07820 whole entry, looked up): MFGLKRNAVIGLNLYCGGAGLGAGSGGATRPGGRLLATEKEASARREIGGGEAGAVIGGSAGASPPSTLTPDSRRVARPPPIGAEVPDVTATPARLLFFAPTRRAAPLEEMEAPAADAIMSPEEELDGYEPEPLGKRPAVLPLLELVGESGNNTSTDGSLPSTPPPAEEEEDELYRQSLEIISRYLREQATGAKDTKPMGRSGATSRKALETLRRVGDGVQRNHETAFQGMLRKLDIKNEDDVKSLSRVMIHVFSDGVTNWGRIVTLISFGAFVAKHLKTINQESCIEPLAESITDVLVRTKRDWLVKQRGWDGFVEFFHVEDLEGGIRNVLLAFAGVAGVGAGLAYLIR
Assay: Mcl-1/Noxa binding inhibitors, primary screen, biochemical, TR-FRET, 1536-well (AID 1022);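 also: His-tagged Mcl-1 with rhodamine Noxa BH3 peptide and terbium anti-His antibody; 0% = Mcl-1 plus Noxa peptide wells and 100% = peptide-only wells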
Settings: TR-FRET Mcl-1/Noxa peptide binding, 2 h; at 21.7 µM; active compounds read high

| SMILES | inhibition |
| --- | --- |
| O=c1c(-c2ccc(Cl)cc2)[n+]([O-])c2ccccc2n1OCc1nc2ccccc2[nH]1 | -16.2% |
| CNc1nc(Nc2ccc(C)c(Cl)c2)nc(N)c1[N+](=O)[O-] | 26.8% |
| COc1ccc(OCC(O)CNCCNc2nccc(C(F)(F)F)n2)cc1 (configuration not stated) | -8.04% |
| CN(C)c1ccc(/C=C/C(=O)c2ccc(O)cc2)cc1[N+](=O)[O-] | 20.5% |
| C/C(Cc1ccccc1)=N\NC(=O)CNC(=O)c1ccccc1Cl | -7.79% |
| Cc1c(NC(=O)CN2C(=O)C(=O)N(Cc3ccccc3)C2=O)c(=O)n(-c2ccccc2)n1C | 8.51% |
| c1ccc(C2=Nc3cccc4cccc(c34)N2)cc1 | 37% |
| COc1ccccc1-n1c(SCC(=O)O)nc2sc3c(c2c1=O)CCC3 | 12.5% |
| C/C(=C\c1ccco1)C1Nc2cccc3cccc(c23)N1 | 74.9% (active) |
| Cc1nc2ccccc2nc1N/N=C/c1ccc(O)cc1O | -26.1% |
| Cc1ccc(C(=O)NNC2=Nc3cc([N+](=O)[O-])ccc3OC2)cc1 | 8.97% |
| Cc1ccc(C)c2c1cc(C)c1nnc(SCC(=O)Nc3cccc(C(=O)O)c3)n12 | 4.65% |
| COC(=O)Cc1nc2ccccc2[nH]1 | 9.2% |
| O=C(NC1CCCCC1)N1CCc2[nH]c3ccccc3c2C1 | -13% |
| O=C(Nc1ccc(Cl)cc1)Nc1nnc(/C=C/c2ccccc2)s1 | 91.2% (active) |
| CC(C)Cc1nc(Cl)c(C#N)c2c1CCC2 | 1.09% |
| Cc1c(-c2cccc(Cl)c2)nc2ccccc2c1C(=O)OCC(=O)N(C)C1CCS(=O)(=O)C1 (configuration not stated) | 13.3% |
| CC(C)(C)NC(=O)NCc1ccco1 | 8.79% |
| CC(=O)Nc1cccc(C(=O)Nc2nc(C)cs2)c1 | 18.4% |
| O=C(O)c1ccc2c(c1)C(=O)N(NC(=O)c1ccc(O)cc1)C2=O | 12.9% |
| CC(C)CNC(=S)NC(=O)c1ccc(Cl)cc1 | 62.4% (active) |
| N#Cc1c(C(F)(F)F)cc(-c2ccc(Cl)cc2)nc1SCC(=O)O | 6.22% |
| Cc1cc(=O)[nH]c(=S)[nH]1 | 4.28% |
| O=C(Nc1ccccc1)Nc1nnc(COc2ccccc2F)s1 | 23.7% |
| O=C(CN1C(=O)/C(=C\c2ccccc2F)SC1=S)Nc1nc2ccccc2s1 | 11.5% |

| SMILES | inhibition |
| --- | --- |
| CC(C)CCN1NC2(CCC(C)CC2)NC1=S (configuration not stated) | 10.8% |
| COc1ccc(N2C(=O)CC(Sc3n[nH]c(-c4ccc(C)cc4)n3)C2=O)cc1 (configuration not stated) | 36% |
| O=C1/C(=C/c2ccc3c(c2)OCO3)CCC/C1=C\c1ccc2c(c1)OCO2 | -7.31% |
| Cc1oc(C(N)=O)cc1COc1ccc(C(N)=O)cc1 | 7.05% |
| C/C(=N\NC(=O)c1cccnc1)c1ccc(-c2ccccc2)cc1 | 2.98% |
| CC(=O)NC1C(OCc2ccccc2)OC(COC(C)=O)C(OC(C)=O)C1OC(C)=O (configuration not stated) | 10.8% |
| Cc1ccc(S(=O)(=O)N/N=C\c2cc3c(cc2[N+](=O)[O-])OCO3)cc1 | 35.1% |
| CCOc1cccc(/C=N/N2C(=O)CSC2=S)c1O | 37.8% |
| COC(=O)CC1=NN(c2nc(C)cc(C)n2)C(=O)C1 | 68% (active) |
| Cc1cc(C(=O)Nc2ccccc2N2CCOCC2)c2ccccc2n1 | -3.21% |
| O=C(NCC1CCCO1)/C(=C\c1ccco1)NC(=O)c1ccccc1 (configuration not stated) | 4.51% |
| Cc1ccc(N=C2NC(=O)/C(=C/C=C/c3ccco3)S2)cc1C | 107% (active) |
| Cc1ccc(Cc2cnc(NC(=O)/C(C#N)=C/c3ccc(-c4cccc([N+](=O)[O-])c4)o3)s2)cc1 | 24.9% |
| O=[N+]([O-])c1c(NCCO)cc(Sc2nc3ccccc3s2)c2nonc12 | 79.7% (active) |
| Cc1[nH]c2ccccc2c1/C=N\NC(=O)Cn1nnc(-c2ccccc2)n1 | 62.8% (active) |
| Clc1ccc(C2=CSC3=Nc4cccc5cccc(c45)N23)cc1 | 61.8% (active) |
| CC/C=C/C(=O)N1CC2(CC(c3cccc(NC(=O)CC)c3)=NO2)C[C@H]1C(N)=O (some centres not stated) | -7.66% |
| C=CCn1c2ccccc2c2nnc(SC(CC)C(=O)Nc3nc(C)c(C(=O)OCC)s3)nc21 (configuration not stated) | 11.2% |
| CC(C)(C)C(=O)CSc1nc2ccccc2o1 | 8.46% |
| Cc1cc(C)cc(NC(=O)C2CCN(c3nc(C)cc(C)n3)CC2)c1 | -11.6% |
| Cc1cc(C(=O)N/N=C/c2ccc(O)c([N+](=O)[O-])c2)c(C)n1-c1ccc(F)cc1 | 87.3% (active) |
| Cc1cc(OCCCCOc2ccc(C#N)cc2)ccc1[N+](=O)[O-] | 5.03% |
| Cc1c(NC(=O)C(=O)N/N=C/c2cccs2)c(=O)n(-c2ccccc2)n1C | -17.4% |
| COc1ccc2nc(NC(=O)c3ccc(Br)s3)sc2c1 | 15.7% |
| CCOC(=O)N1CCN(C(=O)c2ccc(S(=O)(=O)c3ccc(C)cc3)c(NC(C)=O)c2)CC1 | 2.03% |

| SMILES | inhibition |
| --- | --- |
| O=C(COc1ccccc1[N+](=O)[O-])NC1CC1 | -42.2% |
| c1ccc(CSc2nnc(-c3ccco3)c(-c3ccco3)n2)cc1 | 108% (active) |
| S=C(NCCc1ccccc1)N1CCCCC1 | 21.5% |
| CCOC(=O)c1sc2nc(C)[nH]c(=O)c2c1C | -7.23% |
| N/C(=N\OC(=O)CCn1cccc(C(F)(F)F)c1=O)c1ccc(OC(F)(F)F)cc1 | -5.59% |
| O=C(OC1CCCCC1=O)c1cccc(S(=O)(=O)NCc2ccccc2)c1 (configuration not stated) | -5.3% |
| CC1CN(c2nc(Nc3ccccc3)nc(N)c2[N+](=O)[O-])CC(C)O1 (configuration not stated) | -24.5% |
| COc1ccc(S(=O)(=O)Nc2ccc(O)c(Sc3nc4ccccc4s3)c2)cc1 | 21.8% |
| COc1cc(NC(=O)c2ccc(CNc3c(N4CCCC4)c(=O)c3=O)cc2)cc(OC)c1OC | 8.38% |
| CCCCN(CC)CCCNC(=O)c1ccc(CSc2nc3ccncc3[nH]2)cc1 | 63% (active) |
| Cc1occc1C(=O)NNC(=S)NCC(C)C | -22.4% |
| CCCCCCCC(=O)OC(CN1CCCCCC1)CN1CCCC1=O (configuration not stated) | -0.02% |
| Oc1ccc(/C=N/N(Cc2ccccc2)c2ccccc2)cc1 | 27% |
| COc1cc(/C=N/NC(=O)c2cc(C)n(-c3ccc(F)cc3)c2C)cc(OC)c1O | 47.1% |
| CN(C)c1nc(=Nc2cccc(Cl)c2)ss1 | 13.4% |
| O=C(CN1CCOCC1)N/N=C/c1ccc(-c2ccc(Br)cc2)o1 | 10.4% |
| Cc1ccc(NN=Nc2nc3c([nH]2)c(=O)n(C)c(=O)n3C)cc1 | 55.6% (active) |
| C/C(=N\Nc1cccc(C(=O)O)c1)c1ccc2c(c1)Nc1ccccc1S2 | 78.5% (active) |
| CCN(CC)c1ccc(/C=N/NC(=O)c2cnccn2)c(O)c1 | 15.6% |
| Cc1cc(N2CCN(c3ccc(F)cc3)CC2)n2ncnc2n1 | -1.64% |
| Cc1nn(CC(=O)N/N=C/c2ccc(F)cc2)c(C)c1[N+](=O)[O-] | 12.1% |
| O=C(/C=C/c1ccc(Cl)c([N+](=O)[O-])c1)c1cccnc1 | 52.5% (active) |
| Cc1ccc(-c2nn(-c3ccccc3)cc2/C=C/C(=O)Nc2cccc(S(N)(=O)=O)c2)cc1 | 7.42% |
| Nc1c(N(CCO)C(=O)C2CCCCC2)c(=O)[nH]c(=O)n1Cc1ccccc1 | 24.7% |
| N#CC1=C(N)Oc2c(sc3ccccc23)C1c1ccco1 (configuration not stated) | 51.5% (active) |

| SMILES | inhibition |
| --- | --- |
| COc1ccc(COCC(O)CN2CCC(C(N)=O)CC2)cc1 (configuration not stated) | 4.43% |
| CC(C)c1ccc2c(c1)c(SC(C)(C)C)c(CC(C)(C)C(=O)O)n2Cc1ccc(Cl)cc1 | 68.7% (active) |
| N#Cc1ccccc1CN1C(=O)S/C(=C/c2cccn2-c2cccc(C(=O)O)c2)C1=O | 66.4% (active) |
| CCOC(=O)c1c(NC(=S)NC)sc2c1CCCC2 | 11.9% |
| Nc1c(C(=O)c2cccs2)sc2nsc(SCCN3CCCCC3)c12 | -16.9% |
| Cc1cnc(NC(=O)Cn2cnc3c2c(=O)n(C)c(=O)n3C)s1 | 3.66% |
| O=C(NNC(=O)c1cnccc1C(F)(F)F)c1ccc(Cl)cc1 | 11.9% |
| COc1ccc(NC(=S)NCCN2CCC(C)CC2)cc1 | 19.6% |
| O=C(Nc1ccc(Cl)cc1)/C(=C1\CCCN1)[N+](=O)[O-] | 9.38% |
| O=C(CS(=O)(=O)c1ccc(C(F)(F)F)cn1)NNC(=O)c1ccccc1 | -2.05% |
| Cc1nnc(N/N=C/c2cccs2)[nH]c1=O | -2.37% |
| COc1ccc2c(c1)C(=C(C#N)C#N)C(=O)N2CCc1ccccc1 | -4.33% |
| Cc1ccc2cc(/C=N/NC(=O)[C@@H]3CCCN3)c(Cl)nc2c1 | 5.95% |
| Cc1c(C(=O)N/N=C/c2ccccc2)[nH]c2c([N+](=O)[O-])cccc12 | 21% |
| O=C(Nc1ccc(-c2csc(Nc3cccc(C(F)(F)F)c3)n2)cc1)c1cccc(C(F)(F)F)c1 | 16.6% |
| COc1cc(OC)c(-n2cc(-c3ccc(Cl)cc3)[nH]c2=O)cc1Cl | 55.4% (active) |
| CC(NC(=O)C(=O)Nc1nccs1)c1ccccc1 (configuration not stated) | -15.7% |
| CN1CCN(CCNC(=O)Nc2ccc([N+](=O)[O-])cc2)CC1 | 6.06% |
| COc1ccc(CC(=O)NCC(=O)N/N=C/c2cc(Br)ccc2OC)cc1 | 0.9% |
| O=C(OCC1O[C@@H](OC(=O)c2cc(O)c(O)c(O)c2)[C@@H](OC(=O)c2cc(O)c(O)c(O)c2)[C@@H](OC(=O)c2cc(O)c(O)c(O)c2)[C@@H]1OC(=O)c1cc(O)c(O)c(O)c1)c1cc(O)c(O)c(O)c1 (some centres not stated) | 114% (active) |
| CCc1ccc(NC(=O)N[C@H](C(=O)O)C(C)CC)cc1 (some centres not stated) | 16.4% |
| COc1ccc2c(CC(=O)OCC(=O)NC(N)=O)coc2c1 | 8.39% |
